Screening results as filed in PubChem BioAssay.
Mtb FBA inh = Mtb FBA enzyme inhibitors, primary screen, biochemical, fluorescence, strain H37Rv; Fructose-bisphosphate aldolase (Mycobacterium tuberculosis (strain ATCC 25618 / H37Rv)), …; purified M. tuberculosis FBA, fluorescence read-out; inhibition, % at 1 µM; actives 2.3% (n = 360,000); AID 588726, 2011; in the data active = inhibition above about 27%;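 note: 0% = vehicle and 100% = reference inhibitor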
Target sequence (P9WQA3 whole entry, looked up): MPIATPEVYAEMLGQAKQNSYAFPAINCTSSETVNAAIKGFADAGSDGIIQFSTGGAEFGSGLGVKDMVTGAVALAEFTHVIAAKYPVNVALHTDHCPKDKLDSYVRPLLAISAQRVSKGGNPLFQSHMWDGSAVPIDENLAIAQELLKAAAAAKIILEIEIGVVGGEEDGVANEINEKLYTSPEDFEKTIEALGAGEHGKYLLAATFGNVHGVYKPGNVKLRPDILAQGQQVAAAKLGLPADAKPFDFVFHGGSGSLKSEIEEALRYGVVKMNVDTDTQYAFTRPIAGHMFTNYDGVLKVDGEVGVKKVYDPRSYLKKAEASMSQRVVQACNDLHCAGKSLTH
FadD28 FP inh = inhibitors of FadD28 bisubstrate probe binding, primary screen, biochemical, fluorescence polarization, single point; inhibition, % at 12.5 µM; actives 0.22% (n = 360,000); in the data active = inhibition above about 8.5%, passing the limit was not always enough
GDH-TPI counter = GDH-TPI coupling enzyme inhibitors, primary screen, artefact control for M. tuberculosis FBA inhibitor project, biochemical, absorbance, full deck. GDH-TPI coupled enzyme counterscreen, NADH absorbance. inhibition, % at 4.8 µM. actives 1.2% (n = 360,000); in the data active = inhibition above about 30%;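 note: 0% = DMSO wells and 100% = wells lacking the enzyme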
SARS 3CLpro inh = SARS-CoV 3CLpro protease inhibitors, primary screen, biochemical, quenched FRET; Replicase polyprotein 1ab (Severe acute respiratory syndrome coronavirus), P0C6X7; recombinant SARS-CoV 3CLpro, quenched FRET peptide cleavage; inhibition, % at 6 µM; actives 0.14% (n = 290,000); in the data active = inhibition above about 12%
BioA inh = M. tuberculosis BioA enzyme inhibitors, primary screen, biochemical, plate reader, single point, HTS | inhibition, % at 9.99 µM | purified M. tuberculosis BioA enzyme | actives 0.096% (n = 360,000); in the data active = inhibition above about 40%
An asterisk follows results filed as active; nt = no result shown; + = active, no number. Compounds with a hit are over-represented: about 3.1% of the library has one in this group of screens.

SMILES | Mtb FBA inh | FadD28 FP inh | GDH-TPI counter | SARS 3CLpro inh | BioA inh
C[C@@H](NC(=O)C[C@H]1C[C@H]2c3cc(NC(=O)C4CCOCC4)ccc3O[C@H]2[C@H](CO)O1)c1ccccc1 | nt | nt | nt | nt | 0.1
NS(=O)(=O)c1ccc(N2N=C(c3ccccc3)CC2c2cccc(Br)c2)cc1 (stereo not given) | + | -1.5 | 27.1 | nt | -1.5
CC(C)CC#Cc1cnc2c(c1)C(=O)N([C@H](C)CO)C[C@H](C)[C@H](CN(C)Cc1ccc3c(c1)OCO3)O2 | nt | nt | nt | nt | 2.0
CC(=O)C(=Nc1ccc(Cl)cc1Cl)NNc1cccc(Cl)c1 | 0.9 | 0.1 | 31.0* | 4.4 | nt
O=S(=O)(Nc1ccc(-c2cn3c(n2)SCC3)cc1)c1cccs1 | 0.3 | 2.5 | 12.4 | -2.2 | nt
CCCCc1cc(=O)oc2cc(OCC(=O)NCc3ccccn3)c(Cl)cc12 | 1.3 | 0.8 | 3.0 | 1.8 | -1.7
COC(=O)C1=C(C(=O)OC)C2c3ccccc3C1c1ccccc12 | 1.2 | -0.1 | 6.5 | nt | -1.2
C/C(=N\NC(=O)c1cccc(S(=O)(=O)N2CCOCC2)c1)c1cc2ccccc2o1 | -0.6 | -5.3 | 52.5* | 5.9 | -0.6
C[C@@H]1CN([C@@H](C)CO)C(=O)c2cc(NC(=O)NC3CCCCC3)ccc2O[C@@H](C)CCCCO[C@@H]1CN(C)S(=O)(=O)c1cccs1 | nt | nt | nt | nt | -3.9
C/C(=N/Nc1ccccc1C(=O)O)c1cccs1 | -3.2 | -1.2 | 33.2* | 4.5 | -0.1
COc1ccc(Oc2ccc(N/C=C3\CCCC3=O)cc2)cc1 | -2.7 | -2.9 | 39.5* | 3.5 | 1.1
Cc1cc(=O)oc2cc(NC(=O)CC3(CC(=O)O)CCCC3)ccc12 | + | -2.2 | 19.5 | 0.0 | 1.5
CC(/C=N/NC(=O)c1cccc(F)c1)=C\c1ccccc1 | -2.3 | nt | 27.8 | 4.3 | 30.1
CCOC(=O)Nc1ccc2c(CN3C(=O)NC4(CCCC4)C3=O)cc(=O)oc2c1 | + | -2.7 | 22.8 | 1.8 | 0.4
COc1ccc(C2C3=C(CCCC3=O)N(CC(=O)O)C3=C2C(=O)CCC3)cc1Br | 134.9* | -2.5 | 7.4 | nt | 0.6
C[C@H](CO)N1C[C@H](C)[C@H](CN(C)C(=O)CC2CC2)Oc2cc(-c3cncnc3)ccc2S1(=O)=O | nt | nt | nt | nt | -1.0
COc1ccc(C2CC(c3ccccc3)=NN2C(=S)Nc2ccccc2)cc1 (stereo not given) | -1.4 | 0.4 | 34.1* | 3.8 | -1.0
CCOC(=O)c1cc2ccc3ccccc3c2oc1=O | + | -4.7 | 8.4 | 6.1 | 0.7
CC(=O)Nc1ccc(C(=O)Nc2ccc(S(=O)(=O)Nc3nccc(C)n3)cc2)cc1 | -2.1 | -0.9 | 3.1 | 1.3 | 1.1
COc1cc(C(C#N)N2CCOCC2)ccc1O (stereo not given) | 3.5 | -0.3 | 36.8* | -4.9 | -1.8
CCN1CCN(c2nc3c(C)cccn3c(=O)c2C=C(C#N)C#N)CC1 | 1.4 | -3.2 | 2.0 | -1.2 | 3.0
COc1ccc(S(=O)(=O)N(C)C[C@H]2Oc3ccc(NS(C)(=O)=O)cc3CC(=O)N([C@@H](C)CO)C[C@@H]2C)cc1 | nt | nt | nt | nt | -0.8
CCOc1cc(C2Nc3ccccc3C(=O)N2c2ccccc2)ccc1O (stereo not given) | 9.9 | -1.2 | 24.9 | -0.1 | 6.6
CCC1(OC(=O)CN)C(=O)OCc2c1cc1n(c2=O)Cc2cc3ccccc3nc2-1 (stereo not given) | + | -2.4 | 29.0 | -2.7 | -0.8
COc1ccc(OC)c(/C=N/NC2=NS(=O)(=O)c3ccccc32)c1 | 0.7 | 1.1 | 16.4 | -0.2 | 4.0
SMILES | Mtb FBA inh | FadD28 FP inh | GDH-TPI counter | SARS 3CLpro inh | BioA inh
O=[N+]([O-])c1ccc(NN=Cc2ccco2)nc1 | -12.9 | 0.8 | 33.5* | nt | -2.6
NC(=O)COc1ccc2cc(-c3ccc(F)cc3)c(=O)oc2c1 | + | 0.1 | 17.9 | 2.1 | -2.6
C=CCNC(=O)/C(=C\C=C\c1ccccc1)NC(=O)c1ccccc1Cl | -3.2 | -3.8 | 31.3* | -4.2 | nt
Cc1ccc(OCCn2c(C)c(/C=N/n3cnnc3)c3ccccc32)cc1 | 1.6 | -2.3 | 30.6* | -3.8 | 1.5
Cc1cc(C(=O)N/N=C/c2ccc[nH]2)n[nH]1 | -3.7 | -0.1 | 39.1* | -9.8 | nt
Cc1ccc(S(=O)(=O)N[C@@H]2CC[C@@H](CC(=O)NCCCN(C)C)O[C@@H]2CO)cc1 | nt | nt | nt | nt | -0.8
COc1ccc(NC(=O)Nc2ccc3c(c2)CC(=O)N([C@@H](C)CO)C[C@H](C)[C@H](CN(C)C(=O)Nc2ccc(OC)cc2)O3)cc1 | nt | nt | nt | nt | -3.5
COc1ccc(OC)c(NC(=O)CNC(=O)Cn2cnc3sc(C)cc3c2=O)c1 | 1.3 | -1.2 | -0.3 | -0.7 | 0.0
C=CCn1c(O)c(CN2CCCCC2)c(C)c(C#N)c1=O | 0.7 | -2.8 | -1.9 | -2.6 | nt
CC(=O)c1ccc(N2CCN(C(=O)c3ccc(Cl)c(NC4=NC5CS(=O)(=O)CC5S4)c3)CC2)cc1 (stereo not given) | 1.1 | -1.4 | 42.1* | -4.7 | 2.6
C/C=C/c1ccc([C@@H]2[C@@H](C#N)N(c3ncc(CC)s3)[C@@H]2CO)cc1 | nt | nt | nt | nt | 0.7
O=C(Nc1ccccc1[N+](=O)[O-])C1=C(O)CCn2c1nc1ccccc12 | 1.0 | -1.3 | 39.2* | -2.3 | -1.3
COc1ccccc1/C=N/Nc1nc(C)cc(C)n1 | -0.9 | -2.9 | 21.4 | 0.3 | 1.2
c1ccc(-c2ccc3c(c2)CNCc2cnnn2-3)cc1 | 0.7 | 0.5 | nt | nt | -1.2
C[C@@H]1CN([C@H](C)CO)C(=O)c2cccc(NC(=O)Nc3ccc4c(c3)OCO4)c2O[C@H]1CN(C)S(=O)(=O)c1cccs1 | nt | nt | nt | nt | 0.1
COC(=O)C1=C(c2ccc(OC(F)(F)F)cc2)C[C@@H]2CC[C@H]1N2C(=O)NCCNC(C)=O | 0.8 | 0.6 | 1.7 | nt | -2.2
C[C@@H]1CN([C@H](C)CO)C(=O)c2cc(/C=C/c3ccccc3)cnc2O[C@H]1CN(C)C(=O)CN1CCOCC1 | nt | nt | nt | nt | -2.4
COCCNC(=O)CCSc1nc(-c2ccc(OC)cc2)cc(C(F)(F)F)n1 | 22.1 | 0.4 | 35.6* | 0.0 | -2.1
CSc1ccc(-c2cc3c(c4c2ccn4C)C2CCC3C2)cc1 (stereo not given) | 20.8 | 0.5 | nt | nt | -0.3
O=C(C[C@H]1C[C@@H]2c3cc(NC(=O)c4ccc5c(c4)OCO5)ccc3O[C@@H]2[C@H](CO)O1)NCCN1CCCCC1 | nt | nt | nt | nt | -1.0
CC(=O)c1ccc(NS(=O)(=O)Cc2ccccc2)cc1 | 0.8 | -0.1 | 35.0* | 3.5 | nt
CC(=O)Nc1ccccc1NS(=O)(=O)c1ccccc1[N+](=O)[O-] | 2.2 | 0.3 | 1.6 | -1.7 | nt
O=C(c1ccncc1)N1C[C@H]2[C@@H](c3ccccc31)[C@@H](CO)N2Cc1ccc(F)cc1 | nt | nt | nt | nt | -0.2
COc1ccc(C(C[N+](=O)[O-])C2(c3ccc(OC)c(OC)c3)C(=O)c3ccccc3C2=O)cc1 (stereo not given) | -3.2 | -1.9 | 40.7* | -5.8 | -1.1
COc1cccc2cc(C(C)=O)c(=O)oc12 | 0.8 | -3.1 | -3.5 | 2.4 | -0.4
Cc1noc(C)c1S(=O)(=O)Nc1cccc2c1O[C@H](CN(C)Cc1ccncc1)[C@H](C)CN([C@@H](C)CO)C2=O | nt | nt | nt | nt | -1.7
N#Cc1cc(-c2ccccc2)nc(NN)n1 | -2.3 | 0.0 | 32.0* | -2.6 | nt
CCOCC(=O)Nc1ccc(-c2cn3cccnc3n2)cc1 | + | -1.5 | 26.8 | 4.4 | 1.0
